Test results as given in PubChem BioAssay (NCI).
About 83,000 compounds went through this panel and 20% of them were active in at least one assay; those are over-represented in the sample as a whole.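 Plates (96-well) were seeded with cells, treated with compound at one concentration, and incubated for 48 hours before percent growth was determined.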 Values without a mark were called inactive. Calls of active or inactive are those of the source. Rule for the calls: active = growth percent below 10; inactive = the rest.

system: TK-10 renal; test: NCI-60 one-dose screen, 48 h (100 = growth as untreated, 0 = no growth, -100 = all killed); details: 10 µM unless noted

| SMILES | growth |
| --- | --- |
| Clc1cccc(-c2ccc(OCCCN3CCN(c4ccncc4)CC3)cc2)c1 | 41.9% |
| CC12CC[C@@H]3[C@]4(C)COC(c5cn[nH]c5-c5ccc(Br)cc5)O[C@@H]4CC[C@@]3(C)[C@@H]1CC(C1=CCOC1=O)O2 (stereo not given in full) | 54.6% |
| CC12CC[C@@H]3[C@]4(C)COC(c5cn[nH]c5-c5cccc(Cl)c5)O[C@@H]4CC[C@@]3(C)[C@@H]1CC(C1=CCOC1=O)O2 (stereo not given in full) | 45.9% |
| CCCSc1nc(Nc2ccc(S(N)(=O)=O)cc2)c(C#N)c(-c2ccc(Cl)cc2)n1 | -16.4% (active) |
| COc1ccc(-c2nc3ccc(C(=O)NN4C(=O)c5ccc([N+](=O)[O-])cc5C4=O)cc3[nH]2)cc1 | 101% |
| C=C1CC[C@@H]2[C@]3(C)COC(c4cn[nH]c4-c4ccc(Br)cc4)O[C@@H]3CC[C@@]2(C)[C@@H]1C/C=C1/C(=O)OCC1O (stereo not given in full) | -65% (active) |
| Cc1cnc(C(=O)NNc2nc3cc(F)ccc3n3c(C(=O)N4CC5CC(C4)N5)ccc23)cn1 | 41.2% |
| CCCSc1nc(Nc2ccc(S(N)(=O)=O)cc2)c(C#N)c(-c2cc(OC)c(OC)c(OC)c2)n1 | 50.4% |
| C=C1CCC2C3(C)COC(c4ccccc4)OC3CCC2(C)C1CC(NCc1ccccc1)C1=CCOC1=O (stereo not given) | 76% |
| C=C1CC[C@@H]2[C@]3(C)COC(c4ccccc4)O[C@@H]3CC[C@@]2(C)[C@@H]1C/C=C1/C(=O)OCC1OC(C)=O (stereo not given in full) | -21.2% (active) |
